These results are taken from PubChem BioAssay (Tox21).

Values without a mark were called inactive. Results filed as inconclusive are left out. Activity calls are given as the source filed them. Unless noted, the call rests on the fitted dose curve; in most records, active means well fitted curve in the direction sought with a large enough effect in the repeat runs; inconclusive means weak or mixed curves; inactive means no such curve, though single readings can be large; an effect the other way counts as inactive or inconclusive.

Experiment [1] is described as follows: qHTS assay to identify small molecule agonists of the hypoxia (HIF-1) signaling pathway - cell viability counter screen (AID 1224844; calls by dose curve; further: nearly all actives have a fitted effect of over 50% in size; further: potency means the concentration at half of the fitted maximal effect). In outline: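 Cytotoxicity was measured in parallel with the HRE-driven beta-lactamase readout: after 17 hrs of compound exposure at 37C, HRE-bla ME-180 cells received CellTiter-Glo and luminescence was recorded 30 min later.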
A general note: qHTS replaces the single test concentration by a dilution series.

A short description of experiment [2]: qHTS assay to identify small molecule agonists of H2AX (AID 1224845; active means well fitted activation curve with a large enough effect in the signal ratio in the repeat runs, not every such curve was filed as active; the % refers to the signal ratio; further: potency means the concentration at half of the fitted maximal effect). The gist of the method:
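Phospho-H2AX Ser139 measured by HTRF (ex 320 nm; em 665 and 620 nm) after 24 hr antibody incubation. Compounds, 15 concentrations, 0.76% DMSO, were applied to CHO-K1 cells for 3hr at 37C before lysis.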

Experiment [3] in a line: qHTS assay to identify small molecule agonists of the hypoxia (HIF-1) signaling pathway (AID 1224846; active means well fitted activation curve with a large enough effect in the signal ratio in the repeat runs, not every such curve was filed as active; the % refers to the signal ratio; further: on the % scale 0 is the no-effect control and ±100 the full control effect). In outline:
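Compounds from the Tox21 10K library, dissolved in DMSO, are tested for induction of a hypoxia response element–controlled beta-lactamase reporter in ME-180 cells. Exposure lasts 17 hrs at 37C after a 5 hr settling period, followed by CCF4-AM FRET substrate.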

Experiment [4] in a line: qHTS assay to identify small molecule agonists of H2AX - cell viability counter screen (AID 1224847; calls by dose curve; further: nearly all actives have a fitted effect of over 30% in size; further: potency means the concentration at half of the fitted maximal effect). In outline:
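Quantitative HTS viability measurement: CHO-K1 wild-type cells in serum (10% FBS) medium, short 3 hr drug exposure at 37C with 0.76% DMSO, CellTiter-Glo luminescent detection.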

Experiment [5] is described as follows: qHTS RealTime-Glo MT Cell Viability Assay in HepG2 cells - 24 hour (AID 1224867). Further: nearly all actives have a fitted effect of over 50% in size. Further: potency means the concentration at half of the fitted maximal effect. The gist of the method: (§1)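 Real-time, nonlytic viability: 600 HepG2 cells/well mixed with NanoLuc enzyme plus prosubstrate; 5 h settle, compound (DMSO) added by pintool; luminescence monitored over 40 h at 37 C.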
The nature of experiment [6]: qHTS RealTime-Glo MT Cell Viability Assay in HEK293 cells - 32 hour (AID 1224868). Further: nearly all actives have a fitted effect of over 50% in size. Further: potency means the concentration at half of the fitted maximal effect. In outline: (§2)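 Cells + reagent dispensed (600 cells/well, HEK293) → 5 h at 37 C/5% CO2 → 23 nL compound in DMSO pinned → 40 h at 37 C → luminescence read at 0, 8, 16, 24, 32, 40 h.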
The nature of experiment [7]: A CellTox Green Cytotoxicity Assay to monitor cytotoxicity in HEK293 cells - 0 hour (AID 1224869). Further: nearly all actives have a fitted effect of over 50% in size. Further: potency means the concentration at half of the fitted maximal effect. On Cytotoxicity: on the % scale 0 is the no-effect control and ±100 the full control effect. The gist of the method: (§3)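 Cells (HEK293, 600/well) and dye reagent are dispensed together. After 5 h at 37 C, 23 nL compound is pinned in. Plates stay at 37 C for 40 h with fluorescence read at 0h, 8h, 16h, 24h, 32h and 40h.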
Experiment [8] is described as follows: A CellTox Green Cytotoxicity Assay to monitor cytotoxicity in HEK293 cells - 40 hour (AID 1224871). Further: nearly all actives have a fitted effect of over 45% in size. Further: potency means the concentration at half of the fitted maximal effect. In outline:
as §3

Experiment [9] is described as follows: qHTS RealTime-Glo MT Cell Viability Assay in HEK293 cells - 16 hour (AID 1224872). Further: nearly all actives have a fitted effect of over 50% in size. Further: potency means the concentration at half of the fitted maximal effect. In outline:
as §2

A short description of experiment [10]: qHTS RealTime-Glo MT Cell Viability Assay in HEK293 cells - 40 hour (AID 1224874). Further: nearly all actives have a fitted effect of over 50% in size. Further: potency means the concentration at half of the fitted maximal effect. On max response: on the % scale 0 is the no-effect control and ±100 the full control effect. Conditions: RealTime-Glo luminescence; max response: active compounds read low. In outline:
(§4)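 Real-time viability in HEK293: signal arises when living cells convert a prosubstrate for NanoLuc in the medium, so luminescence tracks viable cell number. Compound (23 nL, DMSO) added 5 h post-seeding; kinetic reads at 0–40 h, 37 C.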

Experiment [11] can be described thus: A CellTox Green Cytotoxicity Assay to monitor cytotoxicity in HEK293 cells - 24 hour (AID 1224875). Further: nearly all actives have a fitted effect of over 45% in size. Further: potency means the concentration at half of the fitted maximal effect. On activity change: on the % scale 0 is the no-effect control and ±100 the full control effect. In outline:
as §3

The nature of experiment [12]: A CellTox Green Cytotoxicity Assay to monitor cytotoxicity in HepG2 cells - 16 hour (AID 1224876). Further: nearly all actives have a fitted effect of over 45% in size. Further: potency means the concentration at half of the fitted maximal effect. The gist of the method:
(§5)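 Cells and non-lytic dye reagent are dispensed together (600 HepG2 cells/well) and incubated 5 h before DMSO compound transfer. Kinetic fluorescence is then recorded in the same wells during 40 h at 37 C.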

The nature of experiment [13]: qHTS RealTime-Glo MT Cell Viability Assay in HepG2 cells - 32 hour (AID 1224877). Further: nearly all actives have a fitted effect of over 55% in size. Further: potency means the concentration at half of the fitted maximal effect. The gist of the method:
as §1

Experiment [14] can be described thus: A CellTox Green Cytotoxicity Assay to monitor cytotoxicity in HepG2 cells - 24 hour (AID 1224878). Further: nearly all actives have a fitted effect of over 45% in size. Further: potency means the concentration at half of the fitted maximal effect. In outline: as §5
Experiment [15] is described as follows: A CellTox Green Cytotoxicity Assay to monitor cytotoxicity in HepG2 cells - 40 hour (AID 1224879). Further: nearly all actives have a fitted effect of over 40% in size. Further: potency means the concentration at half of the fitted maximal effect. In outline:
as §5

Experiment [16] is described as follows: qHTS RealTime-Glo MT Cell Viability Assay in HEK293 cells - 0 hour (AID 1224880). In outline: as §4
Experiment [17] is described as follows: qHTS RealTime-Glo MT Cell Viability Assay in HepG2 cells - 40 hour (AID 1224870). Further: nearly all actives have a fitted effect of over 50% in size. Further: potency means the concentration at half of the fitted maximal effect. In outline:
(§6)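 Real-time viability: cells seeded at 600 per well together with NanoLuc and cell-permeant prosubstrate, compounds added after 5 h incubation. Luminescence tracked at 0, 8, 16, 24, 32 and 40 h of exposure.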

Experiment [18] is described as follows: qHTS RealTime-Glo MT Cell Viability Assay in HepG2 cells - 8 hour (AID 1224873). Further: nearly all actives have a fitted effect of over 55% in size. Further: potency means the concentration at half of the fitted maximal effect. The gist of the method:
as §6

The nature of experiment [19]: qHTS assay to identify small molecule agonists of the estrogen related receptor (ERR) signaling pathway from Tox21 library (AID 1224849; calls by dose curve; further: on the % scale 0 is the no-effect control and ±100 the full control effect; nearly all actives have a fitted effect of over 15% in size). Conditions: ERR reporter cell line, ONE-Glo luciferase, 18 h; at 92.4 µM (top of the series) unless noted. In outline: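 Cells carrying the ERR reporter were plated and allowed to settle for 6 h, exposed to library compounds for 18 h at 37 C, then lysed with ONE-Glo and luminescence measured.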

The nature of experiment [20]: qHTS assay to identify small molecule antagonists of the estrogen related receptor (ERR) signaling pathway from Tox21 library (AID 1224848). In outline:
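ERR cell line, 2,000 cells/well. 6 h settle, then compound (DMSO) added; 18 h at 37 C; ONE-Glo luminescence after 30 min RT.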

Take `CCCCC(CC)COC(=O)OOC(C)(C)C` (stereo unspecified): the Potency result in experiment [1], in experiment [2], in [3], in [4], in [5] and in experiment [6] was “inactive” throughout. For the same molecule, the Potency entry in experiment [7], in experiment [8], in experiment [9], in [11], in experiment [12] and in experiment [13] was “inactive” throughout. For the same molecule, the Potency result in experiment [14], in experiment [15] and in experiment [16] was “inactive” in each case. Besides, the max response in experiment [10] was 0.0606%.

On to `CC(Cc1ccccc1)N(C)Cc1ccco1` (stereo unspecified), for which the Potency result in experiment [1], in experiment [2], in experiment [3], in experiment [4], in experiment [5] and in [6] was “inactive” each time. Further, the Potency entry in [7], in experiment [17], in experiment [8], in [18], in [11] and in [12] was “inactive” in each case. Further, the Potency entry in experiment [13], in experiment [14], in [15] and in [16] was “inactive” throughout. Further, in experiment [10], the max response is 0.354%.

Take `CC(=O)[O-].CC(=O)[O-].O.O.O.[Pb+2]`: the Potency result in experiment [1], in experiment [2], in experiment [3], in experiment [4], in experiment [5] and in [7] was “inactive” each time. Besides, the Potency result in experiment [17], in [8], in [18], in experiment [11], in experiment [12] and in [13] was “inactive” in each case. For the same molecule, the Potency entry in [14], in experiment [15] and in [16] was “inactive” throughout. Further, the max response in [10] was -1.15%.

In the case of `CCNc1nc(NC(C)C(C)C)nc(SC)n1` (stereo unspecified), the Potency result in experiment [1], in experiment [2], in [3], in experiment [4], in experiment [5] and in [6] was “inactive” throughout. Also, the Potency entry in [7], in experiment [17], in [8], in [18], in experiment [11] and in experiment [12] was “inactive” in each case. Also, the Potency entry in [13], in experiment [14], in [15] and in experiment [16] was “inactive” throughout.

Regarding `CCCCN(CCCC)C(=S)S`, the Potency entry in [1], in experiment [2], in experiment [3], in experiment [5], in [6] and in experiment [7] was “inactive” each time. Further, the Potency entry in experiment [17], in experiment [8], in experiment [9], in experiment [18], in experiment [11] and in [12] was “inactive” throughout. Further, the Potency result in experiment [13] and in [16] was “inactive” each time. Further, the activity change, positive = activation in experiment [19] is -4.56%. Besides, in experiment [10], the max response is -4.16%.

Take `C=CC(=C)C`: the Potency entry in [1], in [2], in experiment [3], in experiment [4], in experiment [5] and in [6] was “inactive” in each case. For the same molecule, the Potency entry in experiment [7], in [8], in experiment [9], in [18], in experiment [11] and in experiment [12] was “inactive” throughout. Further, the Potency entry in experiment [13], in experiment [14], in experiment [15] and in experiment [16] was “inactive” throughout. Further, the max response in [10] is 8.63%.

`COC(=O)c1cc(Oc2ccc(Cl)cc2Cl)ccc1[N+](=O)[O-]`: the Potency entry in [1], in experiment [2], in [3], in experiment [5], in [7] and in [17] was “inactive” in each case. The Potency entry in [8], in experiment [18], in [11], in experiment [12], in experiment [13] and in [14] was “inactive” throughout. Besides, the Potency result in experiment [15] and in experiment [16] was “inactive” each time.

As to `CC1(C)[C@H](/C=C2\CCSC2=O)[C@@H]1C(=O)OCc1coc(Cc2ccccc2)c1`, the Potency result in [1], in experiment [2], in experiment [5], in [7], in experiment [8] and in experiment [11] was “inactive” throughout. Also, the Potency entry in experiment [12], in [13], in experiment [14], in [15] and in experiment [16] was “inactive” throughout.

Turning to `c1csc(-c2ccc(-c3cccs3)s2)c1`, the Potency result in [1], in experiment [2], in experiment [4], in experiment [5], in experiment [6] and in [7] was “inactive” throughout. Also, the Potency entry in [17], in [8], in experiment [9], in experiment [18], in experiment [12] and in experiment [13] was “inactive” throughout. Also, the Potency result in experiment [14], in [15] and in [16] was “inactive” each time. Further, the max response in experiment [10] was -2.2%.

For the molecule `COc1ccc2c(c1OC)C(=O)O[C@@H]2[C@H]1c2cc3c(cc2CCN1C)OCO3`, the Potency entry in experiment [1], in [2], in [4], in [5], in experiment [6] and in [7] was “inactive” throughout. Further, the Potency entry in [17], in experiment [8], in experiment [9], in [18], in experiment [11] and in [12] was “inactive” throughout. Moreover, the Potency entry in experiment [13], in [14], in [15] and in experiment [16] was “inactive” each time. For the same molecule, the max response in [10] was 1.56%.

`N#Cc1c[nH]cc1-c1cccc2c1OC(F)(F)O2`: the Potency result in [1], in [2], in experiment [5], in experiment [7], in experiment [17] and in experiment [8] was “inactive” throughout. Also, the Potency entry in [18], in experiment [11], in experiment [12], in [13], in experiment [14] and in [16] was “inactive” in each case. For the same molecule, the Potency in experiment [20] is 27.3 µM (active); in experiment [6] it was 6.92 µM (active); in experiment [10], 6.16 µM (active); in experiment [15] it was 13.8 µM (active). The activity change, positive = activation in experiment [19] is -48.5%.

As to `CCC[CH2][Sn]([CH2]CCC)([CH2]CCC)[CH2]CCC`, the Potency in [1] is 11 µM (active); in experiment [2] it was 8 µM (active); in experiment [4], 14.2 µM (active); in experiment [5], 6.16 µM (active); in [6], 8.71 µM (active); in [7], 49 µM (active). Moreover, the Potency in experiment [17] was 4.9 µM (active); in experiment [8] it was 12.3 µM (active); in [9] it was 9.77 µM (active); in experiment [18], 11 µM (active); in experiment [10], 7.76 µM (active); in experiment [11] it was 17.4 µM (active). The Potency was 17.4 µM (active) in experiment [12], 4.9 µM (active) in experiment [13], 13.8 µM (active) in experiment [14] and 11 µM (active) in [15]. Moreover, in experiment [19], the activity change, positive = activation was -63.4%.

Consider `C=Cc1cccc(CCl)c1`, for which the Potency result in [1], in experiment [2], in [4], in experiment [5], in [6] and in experiment [7] was “inactive” each time. The Potency entry in experiment [17], in experiment [8], in [9], in [18], in [11] and in experiment [12] was “inactive” in each case. The Potency entry in experiment [13], in experiment [15] and in experiment [16] was “inactive” throughout. In experiment [10], the max response was 4.68%.
